For 17 compounds, composite z-score and z-score results are on record in PubChem BioAssay.

Active and inactive are the calls of the source.

For test [1], the system named is Plasmodium falciparum Sir2 (PF13_0152, Sir2A). Description: pfSir2 binders on small-molecule microarrays, primary screen, biochemical, small-molecule microarray, 635 nm fluorescence (AID 1098).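 Also: score merges spot fluorescence intensity with its signal-to-noise ratio.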 The conditions noted are these: small-molecule microarray binding, fluorescence 635 nm; higher = more signal.
A short description of test [2]: small-molecule microarray binders of probe aDKK1, primary screen, biochemical, biotinylated probe, 635/667 nm fluorescence (AID 1099).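 Also: score merges 667nm spot fluorescence with signal to noise across triplicate slides; reference of the scale not given here.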 The conditions noted are these: higher = more signal.
The nature of test [3]: small-molecule microarray binders of probe aCHRDL2, primary screen, biochemical, biotinylated probe, 635/667 nm fluorescence (AID 1100). The note with it: higher = more signal.
A short description of test [4]: splicing luciferase reporter signal modulators, primary screen, spliceosome inhibition project, cell-based, HEK293, splice +/- reporter (AID 1101).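 Also: HEK293 cells carrying a splicing-competent luciferase reporter gene; test concentration not given here.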 The note with it: luminescence, 24 h, higher = more signal, called active from +8 up or from −8 down. (In general: A reporter such as luciferase makes a cellular process visible.)
Test [5] addresses Fibroblast growth factor 10 (Homo sapiens) (UniProt O15520). The experiment in a line: FGF10 binders on small-molecule microarrays, primary screen, biochemical, small-molecule microarray, 635 nm fluorescence (AID 1102). The note with it: FGF10 binding, fluorescence 635 nm, higher = more signal.
The test system of test [6] is glycogen synthase kinase-3 (GSK3A per assay name; protocol says GSK3B). Description: GSK3 binders on small-molecule microarrays, primary screen, biochemical, small-molecule microarray, 635 nm fluorescence, GSK3A (AID 1103). Also: the record names both GSK3A and GSK3B. The conditions noted are these: small-molecule microarray binding, fluorescence 635 nm; higher = more signal.
Test [7] deals with Epidermal growth factor receptor (Homo sapiens) (UniProt P00533). The experiment in a line: EGFR binders on small-molecule microarrays, primary screen, biochemical, small-molecule microarray, 635 nm fluorescence (AID 1104).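 Also: score merges 667 nm emission intensity with spot signal to noise over triplicate slides.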 The note with it: EGFR binding, higher = more signal.
Sequence of Epidermal growth factor receptor (Homo sapiens) (P00533 whole entry, looked up): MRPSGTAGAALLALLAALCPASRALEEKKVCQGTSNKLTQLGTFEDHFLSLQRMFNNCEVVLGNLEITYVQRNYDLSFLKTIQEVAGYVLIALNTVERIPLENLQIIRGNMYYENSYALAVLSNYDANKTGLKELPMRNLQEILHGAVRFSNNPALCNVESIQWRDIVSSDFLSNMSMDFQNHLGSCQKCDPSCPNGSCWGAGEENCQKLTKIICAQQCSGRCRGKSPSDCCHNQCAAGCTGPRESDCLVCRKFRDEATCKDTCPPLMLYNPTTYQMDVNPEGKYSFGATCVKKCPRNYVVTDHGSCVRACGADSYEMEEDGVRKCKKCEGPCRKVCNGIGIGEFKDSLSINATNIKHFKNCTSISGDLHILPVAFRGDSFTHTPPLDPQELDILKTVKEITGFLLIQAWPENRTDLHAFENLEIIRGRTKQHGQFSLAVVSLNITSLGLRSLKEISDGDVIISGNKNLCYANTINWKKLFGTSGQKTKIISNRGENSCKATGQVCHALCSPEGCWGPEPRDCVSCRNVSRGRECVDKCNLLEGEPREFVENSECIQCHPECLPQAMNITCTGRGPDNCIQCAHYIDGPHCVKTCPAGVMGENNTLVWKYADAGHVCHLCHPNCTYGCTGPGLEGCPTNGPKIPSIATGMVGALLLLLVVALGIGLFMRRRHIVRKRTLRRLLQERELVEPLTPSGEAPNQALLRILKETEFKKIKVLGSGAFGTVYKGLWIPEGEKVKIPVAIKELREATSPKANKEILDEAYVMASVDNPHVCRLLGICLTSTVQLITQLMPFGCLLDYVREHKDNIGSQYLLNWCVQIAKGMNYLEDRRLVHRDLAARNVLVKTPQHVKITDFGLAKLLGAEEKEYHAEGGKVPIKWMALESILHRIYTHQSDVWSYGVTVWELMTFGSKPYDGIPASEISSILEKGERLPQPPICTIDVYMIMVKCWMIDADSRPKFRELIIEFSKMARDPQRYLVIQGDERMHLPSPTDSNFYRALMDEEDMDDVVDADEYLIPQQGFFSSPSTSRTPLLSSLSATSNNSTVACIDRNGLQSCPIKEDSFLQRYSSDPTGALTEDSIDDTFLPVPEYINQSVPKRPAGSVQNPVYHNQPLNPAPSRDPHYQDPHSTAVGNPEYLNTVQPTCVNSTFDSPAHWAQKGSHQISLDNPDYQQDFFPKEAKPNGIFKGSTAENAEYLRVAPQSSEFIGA
Test [8] deals with Follistatin-related protein 3 (Homo sapiens) (UniProt O95633). Description: FSTL3 binders on small-molecule microarrays, primary screen, biochemical, small-molecule microarray, 635 nm fluorescence (AID 1105).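 Also: score merges emission near 667 nm and signal to noise per printed spot across three slides.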 The note with it: FSTL3 binding, higher = more signal.
Sequence of Follistatin-related protein 3 (Homo sapiens) (O95633 whole entry, looked up): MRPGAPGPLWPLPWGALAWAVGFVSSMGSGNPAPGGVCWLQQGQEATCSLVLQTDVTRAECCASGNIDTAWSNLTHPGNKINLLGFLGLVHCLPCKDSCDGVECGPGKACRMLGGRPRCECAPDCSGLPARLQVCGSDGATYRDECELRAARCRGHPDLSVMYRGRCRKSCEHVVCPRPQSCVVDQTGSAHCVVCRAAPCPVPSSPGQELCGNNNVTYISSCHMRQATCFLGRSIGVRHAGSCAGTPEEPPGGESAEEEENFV
The target of test [9] is Dickkopf-related protein 1 (Homo sapiens) (UniProt O94907). The experiment in a line: DKK1 binders on small-molecule microarrays, primary screen, biochemical, small-molecule microarray, 635 nm fluorescence scan (AID 1106).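 Also: score merges emission near 667 nm with signal to noise over three replicate slides.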 The conditions noted are these: DKK1 binding, higher = more signal.
Sequence of Dickkopf-related protein 1 (Homo sapiens) (O94907 whole entry, looked up): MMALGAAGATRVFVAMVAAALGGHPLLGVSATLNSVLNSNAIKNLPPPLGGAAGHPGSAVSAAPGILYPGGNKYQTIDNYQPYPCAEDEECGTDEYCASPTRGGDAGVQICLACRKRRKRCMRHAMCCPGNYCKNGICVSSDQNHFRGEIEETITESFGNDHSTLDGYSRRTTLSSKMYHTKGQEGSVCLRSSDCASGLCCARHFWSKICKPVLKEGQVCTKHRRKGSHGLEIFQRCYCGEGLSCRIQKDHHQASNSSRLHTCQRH
The subject of test [10] is Inhibin beta A chain (activin A). Description: INHBA (activin A) binders on microarrays, primary screen, biochemical, small-molecule microarray, 635 nm fluorescence scan (AID 1107).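 Also: mouse activin A protein probed at 4.33 µg/mL on printed slides; score merges bound-protein fluorescence near 667 nm with spot signal-to-noise.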 The note with it: small-molecule microarray binding, higher = more signal.

Sequence of Fibroblast growth factor 10 (Homo sapiens) (O15520 whole entry, looked up): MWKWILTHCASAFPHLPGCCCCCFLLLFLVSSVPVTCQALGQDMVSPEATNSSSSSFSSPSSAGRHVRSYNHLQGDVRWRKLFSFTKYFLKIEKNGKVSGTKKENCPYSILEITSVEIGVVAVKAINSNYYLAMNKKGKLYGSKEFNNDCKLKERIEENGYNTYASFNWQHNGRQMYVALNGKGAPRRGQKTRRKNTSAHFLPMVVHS

Take `O=C1NC(=O)C2C1C=CC(C(O)c1cccs1)N2Nc1ccccn1` (stereo not given): the composite z-score in test [1] is 0.809; in test [2], 0.53; in test [3], 0.601; in test [5] it was 0.797; in [6], 0.182; in test [7], 0.727. Moreover, the values for the composite z-score in test [8], in test [9] and in test [10] were 0.292, 0.283 and 0.538, respectively. The z-score in test [4] is 0.566 (inactive).
Regarding `OCCCc1cc[n+](Cc2cccc(OC(F)(F)F)c2)cc1`, the composite z-score in test [1] was determined as 1.67; in test [2] it was 0.237; in test [3], 0.526; in test [5], 0.0895; in [6] it was 0.873; in test [7], 0.0648. In addition, the composite z-score in [8] was 1.03; in [9], 0.346; in test [10], 1.14. The z-score in test [4] is -0.109 (inactive).
Regarding `CC(C)[C@H]1COC(=O)N1C(=O)[C@H]1[C@@H](c2ccccc2)N(c2ccccc2)O[C@@H]1C`, the composite z-score was 0.22 in test [1]; -0.139 in test [2]; -0.273 in [3]; 0.521 in test [5]; 0.474 in test [6]; 0.218 in [7]. Besides, the composite z-score in test [8] turned out to be 1.04; in test [9] it was 0.517; in test [10] it was 0.264. In addition, the z-score in [4] was 0.145 (inactive).
For the compound `CCCC[C@H]1C[C@@H]1[C@@H]1N(P(=O)(c2ccccc2)c2ccccc2)[C@](CO)(c2ccccc2)CC12CC2`, the composite z-score is 1.09 in test [1]; 0.639 in test [2]; 1.01 in test [3]; 0.104 in test [5]; -0.571 in test [6]; -0.395 in test [7]. The composite z-score in test [8] was -0.177; in [9], -1.47; in test [10] it was 0.846. Moreover, in [4], the z-score was -4.35 (inactive).
As for `Cc1ccc(S[C@]2(C(=O)NCc3ccccc3)CC(=O)N(Cc3cc(C(F)(F)F)cc(C(F)(F)F)c3)[C@@H]2c2ccc(CO)cc2)cc1`, the composite z-score in [1] was 1.3; in [2] it was -0.614; in test [3], -0.711; in test [5], -0.431; in test [6], -0.817; in test [7], -0.662. Further, the composite z-score in [8] is -0.247; in test [9] it was -0.422; in test [10] it was 0.283. Besides, the z-score in test [4] was 0.0364 (inactive).
`Cc1cccc(/C=C/C=O)c1`: the composite z-score in test [1] was 0; in test [2], -0.101; in test [3] it was 0.558; in test [5], -0.0736; in test [6] it was -0.0687; in test [7], -0.391. In addition, the composite z-score in test [8] was 0.119; in test [9] it was -0.214; in test [10] it was 0.561. Moreover, the z-score in test [4] was 0.465 (inactive).
For `NC(=O)[C@@]1(CCS(=O)(=O)c2ccccc2)N=C(c2ccc(OCCCO)cc2)O[C@H]1c1ccccc1`, the composite z-score in test [1] is 1.28; in [2], 0.518; in [3] it was 0.7; in test [5], 1.08; in [6], 0.953; in test [7] it was -0.151. Moreover, the figures for the composite z-score in test [8], in test [9] and in test [10] were -0.437, 0.015 and 0.564, respectively. Moreover, the z-score in test [4] is -0.675 (inactive).
Turning to `Cn1c2c(c3ccccc31)C(=O)C1NC2C=CC1(C)C(=O)OCc1ccccc1` (stereo not given), the composite z-score in test [1] is 1.15; in [2], 0.347; in [3], 1.26; in test [5] it was -0.667; in test [6], -0.788; in test [7] it was -1.57. The composite z-score is -1.58 in test [8], -2.53 in test [9] and 0.674 in test [10]. Moreover, the z-score in [4] was 0.167 (inactive).
`C[N+](C)(C)CCCCNC(=O)[C@H]1C[C@H]2C(=O)N3CCC[C@H]3C(=O)N2[C@H]1c1ccc(O)cc1`: the composite z-score in [1] is 1.48; in test [2], 0.0607; in test [3], -0.152; in [5], 1.39; in [6] it was 0.521; in [7], 0.967. Moreover, the composite z-score was 1.49 in test [8], 1.82 in test [9] and -0.443 in test [10]. Moreover, in test [4], the z-score was 0.0339 (inactive).
With `COc1ccc(C#Cc2ccc3c(c2)[C@]2(C(=O)N3)[C@H](c3ccc(OCCO)cc3)N3[C@H](c4ccccc4)[C@H](c4ccccc4)OC(=O)[C@H]3[C@@H]2C(=O)Nc2nc3ccccc3s2)cc1`, the composite z-score came out at 1.29 in test [1]; 0.771 in test [2]; 0.72 in test [3]; 1.3 in test [5]; 1.29 in [6]; 0.655 in test [7]. For the same compound, the composite z-score in test [8] amounted to 1.38; in test [9] it was 0.618; in [10], 0.331. In addition, the z-score in [4] is 3.63 (inactive).
Turning to `CO[C@H]1O[C@H](CO)[C@@H](OC(=O)Nc2cccc(F)c2)[C@H](OC(=O)Nc2ccccc2-c2ccccc2)[C@@H]1OC(=O)Nc1ccccc1-c1ccccc1`, the composite z-score in [1] was found to be 1.13; in test [2], 0.568; in [3], 0.74; in test [5] it was 1.17; in [6], 0.673; in [7], 0.407. In addition, the results for the composite z-score in test [8], in test [9] and in test [10] were 1.11, 0.198 and 0.434, respectively. In addition, in test [4], the z-score is 1.54 (inactive).
Consider `COC(=O)c1c(CC[C@@H](CO)NC(=O)Nc2ncn[nH]2)oc(C(=O)Cc2ccccc2)c1C(=O)OC`, for which the composite z-score in [1] was 0.0638; in [2], 0.0272; in [3] it was -0.0621; in [5], 1.08; in test [6], 0.938; in [7] it was 0.596. The results for the composite z-score in test [8], in test [9] and in test [10] were 1.01, 0.957 and 0.616, respectively. The z-score in test [4] is 0.801 (inactive).
Take `COCCOC(=O)N1C(=O)[C@@]2(c3cc(C#Cc4ccc(OC)cc4)ccc31)[C@H](C(N)=O)[C@H]1C(=O)O[C@H](c3ccccc3)[C@H](c3ccccc3)N1[C@@H]2c1ccc(O)cc1`: the composite z-score in [1] was 0.356; in test [2] it was -0.76; in test [3], -0.318; in test [5] it was -1.67; in [6], -1.53; in test [7], -1.67. For the same compound, the composite z-score in [8] was -1.95; in test [9], -2.42; in [10] it was -0.115. Further, in test [4], the z-score is -0.298 (inactive).
Consider `CC(C)(C)OC(=O)CC[C@]1(C(=O)NCC(O)CO)N=C(c2ccc(OCCCO)cc2)O[C@H]1c1ccccc1CN=[N+]=[N-]` (stereo not given in full), for which the composite z-score in test [1] is 0.982; in [2], 1.27; in [3], 1.33; in test [5] it was 1.5; in [6], 0.554; in test [7], -0.256. In addition, the composite z-score in [8] was 0.676; in test [9] it was -0.0583; in test [10] it was 0.487. Moreover, the z-score in test [4] was 0.121 (inactive).
In the case of `C=CC[C@@]1(C(N)=O)N=C(c2ccc(OCCCO)cc2)O[C@@H]1c1ccccc1N=[N+]=[N-]`, the composite z-score is 1.61 in test [1]; 1.36 in test [2]; 1.14 in test [3]; 0.63 in test [5]; 0.649 in [6]; 0.0347 in test [7]. Besides, the composite z-score was 0.0562 in test [8], 1.16 in test [9] and 1.38 in test [10]. In addition, the z-score in test [4] was -0.0133 (inactive).
On to `C=CCC(OC(C)=O)[C@@H]1[C@@H](N(Cc2ccc(-c3ccccc3)cc2)C(=O)c2ccc(C)cc2)c2cc(OCCCO)ccc2N1C(=O)Cc1ccc(OC)cc1` (stereo not given in full), for which the composite z-score is 1.36 in [1]; -0.0745 in [2]; -0.216 in test [3]; 0.191 in [5]; -0.159 in [6]; 0.0485 in test [7]. In addition, the results for the composite z-score in test [8], in test [9] and in test [10] were 0.0762, 0.22 and 1.23, respectively. Further, the z-score in test [4] is -1.03 (inactive).
With `COc1ccc([Si](C)(C)[C@@H]2[C@@H](CCO)O[C@]3(C(=O)N(Cc4ccccc4)c4ccc(N(C=O)c5ccccc5)cc43)[C@H]2C)cc1`, the composite z-score in [1] was 0.622; in test [2], -0.185; in [3], -0.025; in test [5], 0.454; in test [6], -0.141; in test [7], 0.012. For the same compound, the composite z-score in [8] is -0.0895; in test [9], 0.169; in [10], 0.328. Moreover, in [4], the z-score was -1.1 (inactive).
